Data taken from the supplement of paper PMC12350171.
Counter-ions that a name gives are not always drawn. Unmarked numbers belong to inactive results.

Tests used:
Conditions in all cases: 20 µM
[1] = test system: P. vulgatus RND KO; assay: growth AUC normalised to DMSO control (median) (fraction of control); higher = less growth inhibition, active = hit call of the paper
Procedure, shortened: (§1)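 After two overnight anaerobic passages, strains were inoculated at OD578 0.01 into mGAM in 96-well plates containing approved-drug library compounds at 20 μM and 1% DMSO. Growth was followed by reading OD578 hourly for 24 h within an anaerobic incubator. Area under the curve, taken by the trapezoidal rule up to the start of stationary phase, was normalised to same-plate vehicle wells, and the median of three biological replicates is listed.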

[2] = test system: P. vulgatus WT; assay: as above
Procedure, shortened: as §1

[3] = test system: S. enterica typhimurium WT; assay: as above
Procedure, shortened: as §1

[4] = test system: S. enterica typhimurium tolC KO; assay: as above
Procedure, shortened: as §1

[5] = test system: Haemophilus parainfluenzae; assay: growth AUC normalised to DMSO control (fraction of control); higher = less growth inhibition, active = hit call of the paper
Procedure, shortened: (§2)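 Hemin and NAD were added to the medium for Haemophilus parainfluenzae. All pathogens, after two anaerobic passages, were inoculated at a starting OD578 of 0.01 into pre-reduced mGAM plates with 20 μM compound and 1% DMSO under breathable seals, and OD578 was read hourly for 24 h in three biological replicates. AUC of each growth curve was obtained with the trapezoidal rule up to the exponential-to-stationary transition and normalised to DMSO controls from the same plate.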

[6] = test system: Salmonella enterica typhimurium; assay: as above
Procedure, shortened: as §2

[7] = test system: Shigella flexneri; assay: as above
Procedure, shortened: as §2

[8] = test system: Vibrio cholerae; assay: as above
Procedure, shortened: as §2

[9] = test system: Yersinia pseudotuberculosis; assay: as above
Procedure, shortened: as §2
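Wherever growth AUC normalised to DMSO control (median) is given: active when median AUC fell below 0.1.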

SMILES | growth AUC normalised to DMSO control [1] | growth AUC normalised to DMSO control [2] | growth AUC normalised to DMSO control [3] | growth AUC normalised to DMSO control [4] | growth AUC normalised to DMSO control [5] | growth AUC normalised to DMSO control [6] | growth AUC normalised to DMSO control [7] | growth AUC normalised to DMSO control [8] | growth AUC normalised to DMSO control [9]
N#Cc1nn(-c2c(Cl)cc(C(F)(F)F)cc2Cl)c(N)c1[S+]([O-])C(F)(F)F (stereo unspecified) [Fipronil] | 0.985 | 0.906 | 1.01 | 0.903 |  |  |  |  | 
CC[C@@]1([C@@H]2O[C@@H]([C@H]3O[C@@](O)(CO)[C@H](C)C[C@@H]3C)C[C@@H]2C)CC[C@H]([C@]2(C)CC[C@]3(C[C@H](O)[C@@H](C)[C@@H]([C@@H](C)[C@@H](OC)[C@H](C)C(=O)O)O3)O2)O1 [Monensin sodium salt] | 0.261 | 0.305 | 1 | 0.856 |  |  |  |  | 
NCC(CC(=O)O)c1ccc(Cl)cc1 (stereo unspecified) [Baclofen] | 1.02 | 1.07 | 1.02 | 0.999 | 1.04 | 1.01 | 1.01 | 1.01 | 0.992
C[C@]12CC[C@H](O)CC1=CC[C@@H]1[C@@H]2CC[C@]2(C)C(=O)CC[C@@H]12 [Prasterone] | 0.995 | 0.994 | 1.01 | 0.942 |  |  |  |  | 
CC(C)(C)NCC(O)c1ccccc1Cl (stereo unspecified) [Tulobuterol Hydrochloride] | 1.01 | 1 | 0.995 | 0.989 |  |  |  |  | 
CC[C@@H](C(=O)[C@@H](C)[C@@H](O)[C@H](C)[C@@H]1O[C@@H]([C@@H](CC)C(=O)O)CC[C@@H]1C)[C@H]1O[C@]2(C=C[C@@H](O)[C@]3(CC[C@@](C)([C@H]4CC[C@](O)(CC)[C@H](C)O4)O3)O2)[C@H](C)C[C@@H]1C [Salinomycin sodium] | 0.00978 (active) | 0.00987 (active) | 1.01 | 0.781 |  |  |  |  | 
CC(=O)OCC1=C(C(=O)O)N2C(=O)[C@@H](N)[C@H]2SC1 [Cephalosporanic acid, 7-amino] | 0.0227 (active) | 0.0158 (active) | 1 | 0.983 | 0.942 | 0.999 | 0.987 | 0.968 | 0.99
Oc1ccc(Cl)cc1Cc1cc(Cl)ccc1O [Dichlorophen] | 0.641 | 0.442 | 0.915 | 0.00799 (active) |  |  |  |  | 
C[C@]12C=CC(=O)C=C1CC[C@@H]1[C@@H]2CC[C@@]2(C)[C@H]1CC[C@]2(C)O [Methandrostenolone] | 0.996 | 0.998 | 1.01 | 0.982 |  |  |  |  | 
Cc1cccc(C)c1NC(=O)CN1CCCC1=O [Nefiracetam] | 1.01 | 1.01 | 1 | 1 |  |  |  |  | 
NC(=O)CN1CC(O)CC1=O (stereo unspecified) [Oxiracetam] | 1.02 | 1.03 | 1 | 0.955 |  |  |  |  | 
C[N+]1(C)CCCC(OC(=O)C(O)(c2ccccc2)c2ccccc2)C1 (stereo unspecified) [Mepenzolate bromide] | 1.02 | 1.05 | 1.01 | 0.996 | 0.915 | 1.01 | 0.986 | 0.947 | 1
NC(=O)OCCCc1ccccc1 [Phenprobamate] | 1.01 | 1.02 | 0.989 | 0.991 |  |  |  |  | 
c1ccc2c(c1)Nc1ccccc1S2 [Phenothiazine] | 1.01 | 1.01 | 0.972 | 0.945 |  |  |  |  | 
C=CC[C@]1(O)CC[C@H]2[C@@H]3CCC4=CCCC[C@@H]4[C@H]3CC[C@@]21C [Allylestrenol] | 0.959 | 0.925 | 1.02 | 1.01 |  |  |  |  | 
C#C[C@]1(O)C=C[C@H]2[C@@H]3CCC4=CC(=O)CC[C@@H]4[C@H]3CC[C@@]21CC [Gestodene] | 0.978 | 0.978 | 0.997 | 0.995 |  |  |  |  | 
Nc1nc(N)nc(NC2CC2)n1 [Cyromazine] | 0.998 | 1.01 | 1 | 0.988 |  |  |  |  | 
CCC1(C2=NCCN2)Cc2ccccc2O1 (stereo unspecified) [Efaroxan hydrochloride] | 1.02 | 1.03 | 0.997 | 0.999 |  |  |  |  | 
CN[C@@H]1[C@@H](O)[C@@H](O[C@@H]2[C@@H](O)[C@H](O[C@H]3O[C@H](CN)CC[C@H]3N)[C@@H](N)C[C@H]2N)OC[C@]1(C)O.CN[C@@H]1[C@@H](O)[C@@H](O[C@@H]2[C@@H](O)[C@H](O[C@H]3O[C@H]([C@@H](C)N)CC[C@H]3N)[C@@H](N)C[C@H]2N)OC[C@]1(C)O.CN[C@@H]1[C@@H](O)[C@@H](O[C@@H]2[C@@H](O)[C@H](O[C@H]3O[C@H]([C@@H](C)NC)CC[C@H]3N)[C@@H](N)C[C@H]2N)OC[C@]1(C)O [Gentamicine sulfate] | 1.05 | 1.02 | 1 | 1 | 0.864 | 1 | 1.02 | 1.04 | 1.02
